System: VDR:RXRa (NR concentration 270 nM, RXRa partner concentration 90 nM)
Assay: PBM binding z-score (relative to random genomic background probes); higher = stronger binding; sequences stand for … in GC…GCGATTGACAGCGTAGAATGAAGG
Protocol: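 Protein-binding microarray (Agilent 4x180K custom design, double-stranded 60-nt probes: 5' GC cap, 34-nt variable region, 24-nt constant primer region; full probe sequence given). Purified or IVT nuclear receptor:RXRα heterodimers (3:1 NR:RXRα, mostly 270:90 nM) or homodimers were incubated for 1 h in PBS with 2% milk and no ligand, then detected with Alexa488 antibodies. Fluorescence from o1-orientation probes (~5 replicates averaged) was converted to z-scores against 500 random hg19 background probes. Variable regions are seed direct-repeat (DR0–DR5) sites, all their single-nucleotide variants and half-site ablations.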

First: ATATGTAGGTTAGAGTCATTCAGAAAGTAGGGAA
Second: TCGAGTAGGTTACGTGGGCATTCAGGGATGAAGA
The PBM binding z-score of the first is higher: 0.295 for the first, 0.00981 for the second.

Compared with CGAACTAGGTCACCAAGACAGTGAAGAGGTTGGA, ATATGCAGGTTAGGGTCATTCAGAAAGTAGGGAA is higher in PBM binding z-score: 1.49 for the first, 4.26 for the second.

Compared with TAGCCTAGCTCATTCAGGGGCCAGTATAGAAAGC, CGAACTAGTTCAAAGGACAGTGAAAGGCGACGTA is higher in PBM binding z-score: -0.541 for the first, 0.0501 for the second.

Compared with CGTCTAAGGTCAAAGGTCAGTGAAGAGATGACGG, GCTGCTCGGTCAACTGATGGTCAGCTAAAGCTCG is lower in PBM binding z-score: 6.78 for the first, -0.285 for the second.

Compared with AGAATGAGGTTAAGATTAGGGAAACAGAATACAT, CCTACTGGGCCAAAGGTCAGTGATTCCAATGCTC is higher in PBM binding z-score: 1.36 for the first, 2.88 for the second.

First: CCGAGTAGGTAACGAGGGGGCATTCAGTGCGAAT
Second: AATACAGGGACATCGTAGGCCAGAGTACGCACAG
The PBM binding z-score of the first is higher: 4.19 for the first, -0.0914 for the second.

Compared with ATACCAAGGTGATCGTGAGTTCGTTGATACTAAC, CAAACTAGGTCAAAGGTCAAAGTAGAGCCAACCA is higher in PBM binding z-score: 4.08 for the first, 6.71 for the second.

Going from TCTAGTTGGTCACGGGGGTCACACACGACGGGTA to TCTAGTTGGTCATGGAGGTCACACACGACGGGTA, the PBM binding z-score falls from 6.57 to 5.98.

First: CCGACTTGGGCAAAGGTTACCATACTCAGTACGA
Second: ATCGAAAGGTCGTGAGGTGAGTACACAGAAAGGC
The PBM binding z-score of the first is lower: 0.927 for the first, 4.14 for the second.

Going from CAAACTAGGTCACAGGGGTCAAAGTCCGTGCGTA to CCGAGTAGGTTATGAGGGGGCATTCAGTGCGAAT, the PBM binding z-score falls from 8.24 to 5.25.

Going from ATCTCTAGGTGAAAGTTCAGTGAATCCCGAGGAT to GATACAGGGGCAAGGCCAGAGTACGCGTATTGAT, the PBM binding z-score falls from 1.83 to 0.153.

Compared with ACTAGAAGGCCAAGGGTCACTCAAGATTAGTCCG, GCTGCTAGGTCATGTTGGTCAGCTAACGGGTACG is lower in PBM binding z-score: 3.26 for the first, 2.15 for the second.

Compared with CCTACTGGGCAAAAAAGGTCATTGATGCCGATAA, GGAACGAGCGCAAAGTTGATAGCATCTGTCGACG is lower in PBM binding z-score: 4.36 for the first, -0.765 for the second.

Going from ACTTACGGGTCAACGACGTTATAGCACGCGTATA to CCTGCTAGGACAATGGTCAGCTAAAGCAGCTCGC, the PBM binding z-score falls from 4 to -0.832.

Going from ATATGTAGGTCAGGGTCATTCAGAAAGTAGGGAA to ATATGTCGGTTAGGGTCATTCAGAAAGTAGGGAA, the PBM binding z-score falls from 5.08 to 4.56.

Compared with CCTAGTGGGTCAGGAGGTCACACACCGGATATGA, AAATGTAGGTTAAGGGTCATTCAGGTTGGTTCGC is higher in PBM binding z-score: 4.65 for the first, 5.82 for the second.

First: TGAATGAGGTCAAAGATCAGGGAACGTGGCGTCG
Second: CGCACTAGGTCATTGACAGGACAGTGAATAGTAA
The PBM binding z-score of the first is higher: 5.6 for the first, 2.36 for the second.

Compared with TCGAGTAGGTTACGGGGGCGTTCAGGGATGAAGA, ATATGTAGATTAGGGTCATTCAGAAAGTAGGGAA is higher in PBM binding z-score: 3.7 for the first, 4.06 for the second.

First: ATATGTAGGTAACATCCGGGTCATTCAGGCTATG
Second: ATATGTAGGTTAGGGTCACTCAGAAAGTAGGGAA
The PBM binding z-score of the first is lower: 3.75 for the first, 3.98 for the second.

First: ATATGTAGGTTAGTGTCATTCAGAAAGTAGGGAA
Second: AGTCAAAGTTCATCTAGGTATCGTAAGATATGCT
The PBM binding z-score of the first is lower: 1.04 for the first, 5.01 for the second.
